Source: PubChem BioAssay
Shown are actives, neighbours in structure and some others; about 21% of the full set was active somewhere.
Pf growth 96h: P. falciparum growth inhibition at 96 hour, primary screen for plastid delayed-death inhibitors. Potency, µM (highest dose often 28.7 µM), inactives show at the highest dose activity change, negative = inhibition, most hits filed as inhibitors. actives 6.9% (n = 320,000). P. falciparum luciferase reporter growth, 96 h; further: potency means the concentration at half of the fitted maximal effect; on the % scale 0 is the no-effect control and ±100 the full control effect
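Cell-based qHTS: luciferase-tagged P. falciparum in erythrocytes (2% hematocrit, 0.05% parasitemia final) incubated with compounds for 96 hours, 37 C, 5% CO2; luciferase detection reagent then added and luminescence measured.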
Cycloheximide cs: counter-screen hit for Shiga toxin inhibitors, cycloheximide; cell reporter, cycloheximide protein synthesis inhibition counterscreen; max response, %; actives 12% (n = 300,000); in the data active means max response mostly above about 13%, no sharp cut-off; inactive means mostly below about 14%; further: read at 38.3 µM for the half of the compounds with a filed dose; 0% is about no effect
HCV inh: HCV inhibition | Huh7.5.1 HCVcc-Cre infection, luciferase reporter, 44 h | Potency, µM (top dose mostly 41.8 µM), inactives show at the highest dose activity change, negative = inhibition, most hits filed as inhibitors | actives 3.4% (n = 340,000) | AID 651820; further: potency means the concentration at half of the fitted maximal effect; on the % scale 0 is the no-effect control and ±100 the full control effect
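Infectious HCV cell culture screen: compound-treated cells (1,000/well, pre-plated 4 h) are infected with HCVcc-Cre at roughly 0.5 moi and grown 44 h. Infection is quantified by luciferase signal after 15 min substrate incubation at room temperature.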
HCMV antiviral: human cytomegalovirus inhibition | HFF cells, HCMV-luciferase reporter, 72 h; hits give low values | activity change, negative = inhibition, % at 57.5 µM | actives 4.5% (n = 410,000) | AID 1259415; in the data active means activity change below about -60%; inconclusive means no clear call, values can overlap the other calls; inactive means above about -39%; further: on the % scale 0 is the no-effect control and ±100 the full control effect
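HFF cells seeded 16 h at 37C, treated with compounds, infected with luciferase-reporter HCMV at MOI 1 PFU/cell; luciferase read at 72 h post infection, normalized to buffer-only and Salinomycin controls.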
Shiga toxin inh: inhibitors of Shiga toxin in Vero cells; Vero cells, Shiga toxin protein synthesis inhibition reporter; inhibition, % at 38.7 µM; actives 9.2% (n = 290,000); in the data active means inhibition mostly above about 28%, no sharp cut-off; inactive means mostly below about 43%; further: 0% is about no effect
Pf growth 48h: inhibits P. falciparum growth in the first generation, 48 h | actives 5.9% (n = 310,000) | P. falciparum luciferase growth in erythrocytes, 48 h | Potency, µM (titrated, usually from 28.7 µM), inactives show at the top dose activity change, negative = inhibition, most hits filed as inhibitors; further: potency means the concentration at half of the fitted maximal effect; on the % scale 0 is the no-effect control and ±100 the full control effect
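In quantitative HTS format, infected erythrocytes bearing luciferase-reporter parasites were treated for a single generation at 37 C. Luminescence after adding detection reagent served as the growth measure.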
The depositor's hits bear a star; u = inconclusive; x = not tested or not shown; ! = repeats disagree; [ ] = another dose, or the depositor's remark. Unless noted, the call rests on the fitted dose curve; in most records, active means well fitted inhibition curve with a large enough effect; inconclusive means small, poorly fitted or top-dose-only effect, or another doubt; inactive means no such curve, though single readings can be large or run the other way.

SMILES	Pf growth 96h	Cycloheximide cs	HCV inh	HCMV antiviral	Shiga toxin inh	Pf growth 48h
COC(=O)c1c(-c2cccnc2)csc1NC(=O)c1cc(C)on1	x	63*	u	-16	83*	-52%
CCc1nc(SCC(=O)Nc2ccc(F)cc2)c2c(=O)n(C)c(=O)n(C)c2n1	u	-2	x	9	-1	u
O=[N+]([O-])c1cccc(-c2cn3ccccc3n2)c1	18%	-3	-11%	22	30	-13%
Cc1ccc2nc(Cc3ccc(N)cc3)oc2c1	5%	28*	-13%	25	62*	0%
CCc1ccc(Nc2n[n+](-c3ccccc3)c(-c3ccc(SC)cc3)s2)cc1	4.7µM*	33*	-26%	-65*	34*	u
COc1ccccc1C(=O)NC(=O)COC(=O)c1ccc(Br)o1	28%	x	-12%	-16	x	u
O=C(Nc1ccc(C(F)(F)F)cc1)c1ccccc1	217%	x	-2%	-6	x	323%
Cc1ccc(C(=O)N/C(=C\c2cccs2)C(=O)NC2CCCCC2)cc1	4.1µM*	-1	0%	-4	-6	x
CCCC1([C@H](O)C/C=C/[C@H]2[C@H](O)CC(=O)[C@@H]2CCCCCCC(=O)OC)CCC1	x	-3	x	x	-5	x
COc1ccc(NC(=S)NC(C)c2ccncc2)cc1OC (stereo unspecified)	-31%[5.75 µM]	1	2%	u	7	-18%
CCc1ccc(C(=O)NNC(=O)c2ccc3c(=O)n4c(nc3c2)CCC4)cc1	27%	-2	10%	37	-10	11%
O=C(COc1ccccc1)Nc1cccc(-c2nnc(-c3ccccc3)o2)c1	x	20*	u	49	72*	-12%
CCc1c(C)nc(SCC(=O)NNC(=O)c2ccco2)[nH]c1=O	u	30*	2%	-21	39*	13%
COC(=O)c1ccc(Nc2cc(C)nc3ccc(C)cc23)cc1	u	-5	10µM*	3	-22	u
O=C(CSc1ccc(Cl)cc1)NNC(=O)c1cccnc1	113%	-2	12%	36	17	0%
O=c1nc(-c2ccccc2)n(-c2ccc(Cl)cc2)[nH]1	26%	-3	0%	u	-7	0%
CCOc1ccc(NC(=O)c2ccc3c(c2)N(C)CCS3)cc1	x	x	x	100	x	x
Cc1[nH]c2ccc(C(=O)NCCCN(C)C3CCCCC3)cc2c1C	-20%	2	-13%	-62*	-17	u
O=C(NC1CC1)c1cccc(NC(=O)C2CCCC2)c1	x	x	-1%	-31	x	x
O=C1NC[C@@H](Cc2cccc3ccccc23)N(CC2(c3ccccc3)CC2)C1=O	13µM*	-6	u	18	-9	12µM*
CC(C)/C=C1\CC/C(=C\c2ccc(N(C)C)cc2)C1=O	42%	35*	u	78	77*	86%
C[C@@H]1CN[C@H](CCO)/C1=C\c1ccccc1	x	x	45%	1	x	x
Cc1cc(C)c(NC(=O)CSc2nc(C)cc(C)c2C#N)c(C)c1	x	x	x	-6	x	x
COc1cccc(C(=O)Nc2cccc3ccccc23)c1OC	u	20*	u	-11	27*	68%
Cc1nn(-c2ccccc2)c(N)c1-c1ccccc1	240%	38*	1%	-10	64*	92%
SMILES	Pf growth 96h	Cycloheximide cs	HCV inh	HCMV antiviral	Shiga toxin inh	Pf growth 48h
COc1cccc(NC(=O)CCc2nnc3n(Cc4ccccc4Cl)c(=O)c4ccccc4n23)c1	x	x	x	1	x	x
CCc1ccc(NC(=O)C(=O)NCC(c2cccnc2)N2CCOCC2)cc1 (stereo unspecified)	x	x	x	-11	x	x
C=C(C)C(O)CC/C(C)=C/Cc1c(O)ccc(C(=O)/C=C/c2ccc(O)cc2)c1O (stereo unspecified)	x	x	u	-67*	x	x
c1ccc(Cc2nn3c(COc4ccccc4)nnc3s2)cc1	x	13*	9%	4	60*	5%
CCOC(=O)N1CCC(NC(=O)CSCc2nc(-c3ccccc3Cl)oc2C)CC1	28%	-1	-28%	-22	18	2%
Cc1ccc2nc(-c3ccco3)c(Cc3ccsc3)n2c1	x	x	x	14	x	x
COc1cccc(NS(=O)(=O)c2ccc3[nH]cc(C(=O)NCCc4ccc(C)cc4)c(=O)c3c2)c1	12µM*	x	x	-5	x	u
CC1CN(C2=NC(=O)/C(=C3/C(=O)N(Cc4ccc(F)cc4)c4ccccc43)S2)CC(C)O1 (stereo unspecified)	5.9µM*	1	-6%	10	12	u
COCCn1c(C)cc(/C=C(\C#N)C(=O)OC(C)C(=O)Nc2ccc(NC(C)=O)cc2)c1C (stereo unspecified)	-3%	x	-12%	5	x	13%
Cc1ccc(NC(=O)c2sc3nc(C)cc(C)c3c2N)cc1	0%	51*	u	55	125*	214%
N#Cc1ccccc1Cn1c(=O)n(Cc2ccc(C(=O)NCc3ccco3)cc2)c(=O)c2ccccc21	81%	-1	-5%	-24	-1	2.9µM*
COc1cccc(C(=O)Nc2cccc(SC)c2)c1	254%	19*	-23%	113	63*	166%
Cn1c(N)c(C(=O)COC(=O)CSc2ccc3ccccc3c2)c(=O)n(C)c1=O	-1%	-5	19%	-10	31	-1%
C=CCNC(=S)N1CCN(c2cccc(C(F)(F)F)c2)CC1	u	46*	-4%	-32	-19	8%
COc1ccc(N/C(C)=C2/C(=O)C(=O)N(CCO)C2c2ccc([N+](=O)[O-])cc2)cc1 (stereo unspecified)	u	6	-7%	-99*	5	-4%
CCc1cc2c(nc1CC)CCCN2C	x	x	x	-37	x	x
O=C(COC(=O)c1ccc[nH]c1=O)NCCc1ccc(F)cc1	25%	13	23%	2	1	-2%
COC(=O)[C@H](CCSC)NC(=O)c1ccc(NC[C@@H](N)CS)cc1-c1ccccc1	x	-8	x	x	6	x
